Laboratory results: the supplement of paper PMC13380429

Test system: Vero E6 infected with SARS-CoV-2
Experiment: inhibition of SARS-CoV-2 cytopathic effect; higher = more antiviral protection, active = above 15
Details: 48 h

Measured: inhibition of SARS-CoV-2 cytopathic effect

COc1cccc(OC)c1OCCNC[C@H]1COc2ccccc2O1
inactive: 1 nM -0.3% | 8.33 nM 0.6% | 100 nM 0.45% | 833.33 nM 0% | 10000 nM 0.85%

COc1cc2ncnc(Nc3ccc(Oc4ccccc4)cc3)c2cc1OC [SRC-kinase-inhibitor-I]
inactive: 1 nM 14.1% | 8.33 nM 2.88% | 100 nM 0.56% | 833.33 nM -4.38% | 10000 nM -9.32%

NC(=O)[C@@H](CCC(F)(F)F)N(Cc1ccc(-c2ncon2)cc1F)S(=O)(=O)c1ccc(Cl)cc1 [avagacestat]
inactive: 1 nM 0.74% | 8.33 nM -2.98% | 100 nM -5.03% | 833.33 nM -4.21% | 10000 nM -6.12%

CCOC(=O)Nc1cc2c(c(N)n1)N=C(c1ccccc1)[C@H](C)N2 [mivobulin]
inactive: 1 nM 3.19% | 8.33 nM 0.16% | 100 nM 1.34% | 833.33 nM 1.06% | 10000 nM -0.59%

COC[C@H]1OC(=O)c2coc3c2[C@@]1(C)C1=C(C3=O)[C@@H]2CCC(=O)[C@@]2(C)C[C@H]1OC(C)=O [wortmannin]
inactive: 1 nM -3.55% | 8.33 nM -1.71% | 100 nM -2.28% | 833.33 nM -4.43% | 10000 nM -2.83%
